Source: PubChem BioAssay
Active and inactive are the calls of the source. Unless noted, how the calls were made is not given here.

Key:
[1] = resazurin metabolic signal in HepG2 cells – cell-based, resazurin fluorescence, 24 h, PK04 Diversity Set, profiling panel (AID 1172); conditions: HepG2 viability, higher = more signal
[2] = budding yeast growth changes without added modifier – OD600, strain BY4716, 24 h, basal condition, primary screen (AID 1173); conditions: S. cerevisiae BY4716 growth, OD600, 24 h; higher = more signal, called active from +8 up or from −8 down
[3] = viability profiling in MM1S myeloma cells – cell-based, resazurin fluorescence, basal, 24 h, PK04 Diversity Set, profiling panel (AID 1174); conditions: higher = more signal, called active from +8 up or from −8 down;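 further: MM1S multiple myeloma cell line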
[4] = target: Dihydroorotate dehydrogenase (quinone), mitochondrial (Plasmodium falciparum (isolate 3D7)) (UniProt Q08210); experiment: inhibition of P. falciparum DHODH – biochemical, C-terminal His tag, absorbance 600 nm, primary screen (AID 1175); conditions: PfDHODH enzyme, DCIP absorbance 600 nm; higher = more signal, called active from +8 up or from −8 down;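 further: recombinant parasite enzyme with a five histidine tag at its C terminus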
Dihydroorotate dehydrogenase (quinone), mitochondrial (Plasmodium falciparum (isolate 3D7)), sequence (Q08210 whole entry, looked up): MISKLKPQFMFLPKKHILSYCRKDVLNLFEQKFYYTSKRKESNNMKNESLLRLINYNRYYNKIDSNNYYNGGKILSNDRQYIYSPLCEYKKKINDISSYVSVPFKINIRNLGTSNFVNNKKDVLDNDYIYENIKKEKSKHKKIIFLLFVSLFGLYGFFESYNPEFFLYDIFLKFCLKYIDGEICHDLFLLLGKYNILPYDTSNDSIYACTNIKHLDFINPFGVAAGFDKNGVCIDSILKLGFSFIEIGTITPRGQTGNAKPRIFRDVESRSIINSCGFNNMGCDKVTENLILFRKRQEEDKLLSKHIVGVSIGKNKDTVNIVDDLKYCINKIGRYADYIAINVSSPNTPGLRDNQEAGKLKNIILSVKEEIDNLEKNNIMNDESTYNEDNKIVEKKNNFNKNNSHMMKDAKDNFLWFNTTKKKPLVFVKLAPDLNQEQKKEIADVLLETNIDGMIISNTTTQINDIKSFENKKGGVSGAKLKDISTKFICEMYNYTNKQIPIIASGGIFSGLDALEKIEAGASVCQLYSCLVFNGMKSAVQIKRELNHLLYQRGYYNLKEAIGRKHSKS

[5] = inhibition of PAO1 biofilm formation – strain PAO1, LB-PBS medium, absorbance 600 nm, primary screen (AID 1176); conditions: P. aeruginosa PAO1 growth/biofilm, A600, 12 h; higher = more signal
[6] = growth modulation of vineyard yeast isolate – strain RM11-1a, OD600, basal, 24 h, primary screen (AID 1177);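 further: cultures grown under basal conditions with no added stressor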; conditions: S. cerevisiae RM11-1a growth, OD600, 24 h; higher = more signal, called active from +8 up or from −8 down
[7] = growth of efflux-deficient E. coli DRC39 – strain DRC39, OD650, 24 h, E. coli filamentation inducers, primary screen (AID 1178);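 further: growth measured as culture turbidity by optical density at 650 nm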; conditions: E. coli DRC39 acrAB, higher = more signal, called active from +8 up or from −8 down
[8] = growth of efflux-deficient E. coli DRC39 – strain DRC39, OD650, 48 h, E. coli filamentation inducers, primary screen (AID 1179);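 further: screen aims at cell division blockers that make cells filament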; conditions: E. coli DRC39 delta-acrAB growth, higher = more signal, called active from +8 up or from −8 down
[9] = viability profiling in RPMI8226 myeloma cells – cell-based, resazurin fluorescence, basal, 24 h, PK04 Diversity Set, profiling panel (AID 1180); conditions: higher = more signal;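 further: RPMI8826 multiple myeloma cell line at 5000 cells per well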
[10] = target: E3 ubiquitin-protein ligase XIAP (Homo sapiens) (UniProt P98170); experiment: small molecules binding XIAP protein – biophysical, small-molecule microarray, fluorescence 635 nm, primary screen (AID 1181); conditions: higher = more signal;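 further: score merges 667 nm emission and signal to noise over triplicate slides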
E3 ubiquitin-protein ligase XIAP (Homo sapiens), sequence (P98170 whole entry, looked up, the tested form may be a part): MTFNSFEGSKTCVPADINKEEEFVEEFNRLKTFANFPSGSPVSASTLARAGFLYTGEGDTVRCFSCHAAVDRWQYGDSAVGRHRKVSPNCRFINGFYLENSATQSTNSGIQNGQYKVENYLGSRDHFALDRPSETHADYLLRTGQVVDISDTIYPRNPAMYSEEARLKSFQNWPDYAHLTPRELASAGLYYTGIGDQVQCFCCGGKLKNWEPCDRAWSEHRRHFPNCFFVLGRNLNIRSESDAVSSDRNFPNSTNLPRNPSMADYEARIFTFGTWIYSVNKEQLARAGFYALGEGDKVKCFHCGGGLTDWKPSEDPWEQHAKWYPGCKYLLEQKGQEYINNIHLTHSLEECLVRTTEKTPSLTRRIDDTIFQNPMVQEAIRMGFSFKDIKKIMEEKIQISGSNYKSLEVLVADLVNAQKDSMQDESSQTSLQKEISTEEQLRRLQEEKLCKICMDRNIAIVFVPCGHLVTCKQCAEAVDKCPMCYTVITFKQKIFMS

[11] = system: XIP peptide (Xip251-270) binding; experiment: XIP fragment 251-270 binding compounds – biochemical, small-molecule microarray, fluorescence 635/667 nm, 0.1 µg/mL protein, primary screen (AID 1182); conditions: fluorescent protein binding, 635 nm, higher = more signal, called active from +8 up or from −8 down
XIP peptide (Xip251-270) = experiment: compounds binding XIP fragment 251-270 – biochemical, small-molecule microarray, fluorescence 635/667 nm, 0.5 µg/mL protein, primary screen (AID 1183); conditions: fluorescence 635 nm, higher = more signal
[12] = blood-stage malaria parasite viability loss – strain 3D7, DAPI fluorescence, 100 nL, primary screen (AID 1184);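 further: parasites grown inside human red blood cells in medium with human serum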; conditions: P. falciparum 3D7 growth, 3 d, higher = more signal
[13] = target: Homeobox protein Hox-A13 (Mus musculus) (UniProt Q62424); experiment: disruptors of Hoxa13 oligonucleotide interaction – biochemical, fluorescence polarization, labeled oligonucleotide, primary screen (AID 1185); conditions: Hoxa13:DNA binding, 15 min, higher = more signal, called active from +8 up or from −8 down
Homeobox protein Hox-A13 (Mus musculus), sequence (Q62424 whole entry, looked up): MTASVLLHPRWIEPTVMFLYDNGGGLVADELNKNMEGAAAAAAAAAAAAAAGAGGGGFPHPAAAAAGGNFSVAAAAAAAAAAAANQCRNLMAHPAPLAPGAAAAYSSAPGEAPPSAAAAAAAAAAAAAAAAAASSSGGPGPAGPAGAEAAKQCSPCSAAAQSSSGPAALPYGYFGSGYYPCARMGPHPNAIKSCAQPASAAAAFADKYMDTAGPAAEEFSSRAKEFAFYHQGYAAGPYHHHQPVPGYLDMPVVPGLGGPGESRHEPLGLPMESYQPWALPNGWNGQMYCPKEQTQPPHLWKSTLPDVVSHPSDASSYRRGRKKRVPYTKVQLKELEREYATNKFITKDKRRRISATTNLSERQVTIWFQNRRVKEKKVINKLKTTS

SMILES	z-score [1]	z-score [2]	z-score [3]	composite z-score [4]	z-score [5]	z-score [6]	z-score [7]	z-score [8]	z-score [9]	composite z-score [10]	composite z-score [11]	composite z-score (XIP peptide (Xip251-270))	z-score [12]	z-score [13]
CC(C)=CCCC(C)=CCON=C1C[C@@H](O)[C@@H](O)[C@@H]2[C@@H]3C(=O)N(Cc4ccccc4)C(=O)[C@@H]3CC[C@@H]12	1.42	-0.404 (inactive)	0.772 (inactive)	0.317 (inactive)	-0.143 (inactive)	0.581 (inactive)	0.593 (inactive)	1.01 (inactive)	0.97	-0.121	0.146 (inactive)	0.703	0.83	-0.241 (inactive)
CCOC(=O)C1=NO[C@@]2(C=C(Br)C3(OCCCO3)[C@H]3O[C@H]32)C1	-0.68	-0.303 (inactive)	-0.227 (inactive)	0.552 (inactive)	0.356 (inactive)	0.227 (inactive)	0.58 (inactive)	0.643 (inactive)	-0.249	0.0657	2.67 (inactive)	0.512	0.522	0.14 (inactive)
O=C1[C@H]2[C@H]3[C@H](O)[C@H](O)CC(=NOC[C@@H](O)COCc4ccco4)[C@@H]3CC[C@H]2C(=O)N1C[C@@H]1CCCO1	0.188	0.408 (inactive)	0.59 (inactive)	0.121 (inactive)	-0.662 (inactive)	1.1 (inactive)	0.93 (inactive)	1.14 (inactive)	-0.256	0.137	0.0071 (inactive)	0.791	0.965	0.515 (inactive)
C#CCCCON=C1C[C@@H](O)[C@@H](O)[C@@H]2[C@@H]3C(=O)N(c4ccc(F)cc4F)C(=O)[C@@H]3CC[C@@H]12	1.49	-0.652 (inactive)	0.225 (inactive)	-0.278 (inactive)	-1.25 (inactive)	-1.07 (inactive)	-0.0313 (inactive)	-0.152 (inactive)	0.33	-0.0786	0.76 (inactive)	0.0996	-0.217	-3.13 (inactive)
C=COC[C@@H]1CN2[C@@H](CC[C@@H](C)[C@@H]2c2ccc(Br)cc2)C(=O)O1	-0.32	-4.37 (inactive)	-0.345 (inactive)	-3.12 (inactive)	-1.01 (inactive)	-0.889 (inactive)	-1.03 (inactive)	-1.65 (inactive)	0.169	-0.0669	-0.0657 (inactive)	0.103	-0.977	-2.54 (inactive)
C=CC[C@@H]1C=C[C@H](ON=C(C)CCC(=O)OC[C@H]2O[C@H](C#Cc3ccccc3)C=C[C@@H]2Oc2ccc(C)cc2)[C@@H](CO)O1	-0.0055	1.09 (inactive)	0.212 (inactive)	0.103 (inactive)	-0.242 (inactive)	1.23 (inactive)	0.911 (inactive)	-1.55 (inactive)	-0.177	0.132	1.18 (inactive)	0.437	0.37	-4.14 (inactive)
Cn1c(=O)n2n(c1=O)[C@H]1[C@H](O)[C@@H]3O[C@@H]3C(=O)[C@H]1CC2	-0.12	0.243 (inactive)	-0.871 (inactive)	0.438 (inactive)	-0.343 (inactive)	0.723 (inactive)	0.463 (inactive)	0.166 (inactive)	-0.52	0.0799	0.151 (inactive)	0.186	0.551	0.336 (inactive)
CCOC(=O)[C@H](CC(C)C)NC(=O)CCC1CC(OC(=O)NCCc2ccc(F)cc2)CC2(CCCC(COC(=O)NCCc3ccc(Cl)cc3)O2)O1 (some centres undefined)	0.182	0.0981 (inactive)	-0.0687 (inactive)	-0.188 (inactive)	0.213 (inactive)	-0.596 (inactive)	-0.0646 (inactive)	-0.617 (inactive)	0.48	-0.247	1.08 (inactive)	0.571	-1.9	-6.52 (inactive)
CO[C@H]1COC(=O)CC=C[C@@H](C)[C@H](NS(=O)(=O)c2ccc(C)cc2)COC(=O)CCC[C@@H]1C	0.703	-0.99 (inactive)	1.01 (inactive)	-0.242 (inactive)	-0.361 (inactive)	-0.5 (inactive)	0.0468 (inactive)	0.0191 (inactive)	0.545	0.0797	0.0922 (inactive)	0.231	1.19	-0.499 (inactive)
CCCNC(=O)OC[C@H]1O[C@H](CCON=C(C)C)C=C[C@@H]1Oc1ccc(OC)cc1	-0.131	-2.44 (inactive)	-0.112 (inactive)	-0.411 (inactive)	0.736 (inactive)	-0.0159 (inactive)	0.675 (inactive)	-1.4 (inactive)	-0.331	-0.0859	0.771 (inactive)	0.219	1.07	0.928 (inactive)
COC(=O)[C@H](C)NC(=O)CCC1CC(OC(=O)NCc2cccc3ccccc23)CC2(CCCC(COC(=O)NCC(c3ccccc3)c3ccccc3)O2)O1 (some centres undefined)	1.64	-0.425 (inactive)	0.945 (inactive)	0.0975 (inactive)	-1.24 (inactive)	0.15 (inactive)	0.0127 (inactive)	0.393 (inactive)	1.04	-0.108	0.519 (inactive)	0.583	-1.87	-4.01 (inactive)
CO[C@H]1COC(=O)CC=C[C@H](C)[C@@H](OC)COC(=O)[C@@H](C)NC(=O)CC=C[C@@H]1C	0.789	-0.774 (inactive)	1.01 (inactive)	-0.355 (inactive)	-0.491 (inactive)	-0.937 (inactive)	0.0013 (inactive)	-0.597 (inactive)	0.808	-0.244	-0.303 (inactive)	0.54	-0.297	-1.25 (inactive)
O=c1n(Cc2cc3c(cc2Cl)OCO3)c(=O)n2n1CC[C@@H]1C(=NOCc3ccccc3)[C@H]3O[C@H]3[C@@H](O)[C@@H]12	-0.0806	-1.61 (inactive)	-0.595 (inactive)	-1.22 (inactive)	0.14 (inactive)	-1.8 (inactive)	-0.485 (inactive)	-0.628 (inactive)	-1.02	-0.0365	0.0872 (inactive)	-0.0262	0.0783	0.962 (inactive)
CCN1C(=O)[C@H]2[C@H]3[C@H](O)[C@H](O)CC(=NOCC(C)C)[C@@H]3CC[C@H]2C1=O	0.424	-0.18 (inactive)	-0.243 (inactive)	-0.423 (inactive)	0.99 (inactive)	-0.589 (inactive)	-0.556 (inactive)	-1.86 (inactive)	0.279	-0.0696	0.821 (inactive)	0.645	-0.108	-1.62 (inactive)
CC(=O)OC[C@H]1O[C@H](CC=NO[C@H](C)c2cn([C@H](CO)Cc3ccccc3)nn2)C=C[C@@H]1OC(C)=O	0.242	1.53 (inactive)	-0.376 (inactive)	0.53 (inactive)	0.642 (inactive)	1.57 (inactive)	-0.182 (inactive)	-0.554 (inactive)	0.103	0.699	0.364 (inactive)	0.289	0.242	-1.83 (inactive)
CCC=CCCC(OC(=O)c1ccc(Br)cc1)C1=CCCCC1=O (centres undefined)	-0.0791	-2.43 (inactive)	-1.06 (inactive)	-1.38 (inactive)	0.119 (inactive)	-0.791 (inactive)	0.181 (inactive)	0.0322 (inactive)	-0.88	-0.291	0.84 (inactive)	0.49	-0.713	-3.22 (inactive)
CO[C@H]1COC(=O)[C@@H](C)COC(=O)[C@H](COCc2ccccc2)NC(=O)CC=C[C@H]1C	-0.238	-1.58 (inactive)	0.671 (inactive)	0.604 (inactive)	-0.543 (inactive)	0.085 (inactive)	1.05 (inactive)	-0.997 (inactive)	0.267	0.227	-0.0299 (inactive)	-0.474	-0.386	-1.96 (inactive)
CO[C@H]1COC(=O)[C@@H](C)COC(=O)[C@H](C)NC(=O)CC=C[C@H]1C	0.926	-0.916 (inactive)	0.433 (inactive)	0.289 (inactive)	-1.13 (inactive)	-0.212 (inactive)	0.618 (inactive)	-0.539 (inactive)	0.351	-0.327	-0.166 (inactive)	0.564	-0.455	-0.236 (inactive)
CO[C@H]1COC(=O)CC=C[C@H](C)[C@@H](OC)COC(=O)[C@H](C)COC(=O)CC=C[C@@H]1C	0.531	-0.319 (inactive)	0.254 (inactive)	0.491 (inactive)	-0.838 (inactive)	0.606 (inactive)	0.827 (inactive)	0.0975 (inactive)	-0.501	-0.256	0.163 (inactive)	-0.337	0.916	0.296 (inactive)
CC(CCN1CCCCc2nc(C)c(C)cc21)=NOC[C@@H](O)COCc1ccco1	-0.862	-0.0954 (inactive)	-0.399 (inactive)	-0.441 (inactive)	-0.16 (inactive)	0.0681 (inactive)	-0.0051 (inactive)	0.562 (inactive)	-0.688	0.0251	2.22 (inactive)	0.863	-0.246	-4.37 (inactive)
O=C(NN=C1C[C@@H](O)[C@@H](O)[C@@H]2[C@@H]3C(=O)N(C[C@@H]4CCCO4)C(=O)[C@@H]3CC[C@@H]12)OCc1ccccc1	0.0986	-0.485 (inactive)	0.169 (inactive)	-2.17 (inactive)	0.328 (inactive)	-1.49 (inactive)	-0.0573 (inactive)	0.118 (inactive)	-0.111	0.0623	1.77 (inactive)	0.126	0.263	0.756 (inactive)
